KCNQ2 block: inhibitors of rat KCNQ2 potassium channel. O88943. CHO-K1 KCNQ2, FluxOR thallium flux, 20 min; stronger effect = lower value. B-score at 10 µM. 310,000 compounds, 1.1% hits;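 active means fluorescence ratio B-score at most minus 3 library SDs, with starting brightness B-score within 2 library SDs, cut at about -5.5 in these data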
Target sequence (O88943 whole entry, looked up): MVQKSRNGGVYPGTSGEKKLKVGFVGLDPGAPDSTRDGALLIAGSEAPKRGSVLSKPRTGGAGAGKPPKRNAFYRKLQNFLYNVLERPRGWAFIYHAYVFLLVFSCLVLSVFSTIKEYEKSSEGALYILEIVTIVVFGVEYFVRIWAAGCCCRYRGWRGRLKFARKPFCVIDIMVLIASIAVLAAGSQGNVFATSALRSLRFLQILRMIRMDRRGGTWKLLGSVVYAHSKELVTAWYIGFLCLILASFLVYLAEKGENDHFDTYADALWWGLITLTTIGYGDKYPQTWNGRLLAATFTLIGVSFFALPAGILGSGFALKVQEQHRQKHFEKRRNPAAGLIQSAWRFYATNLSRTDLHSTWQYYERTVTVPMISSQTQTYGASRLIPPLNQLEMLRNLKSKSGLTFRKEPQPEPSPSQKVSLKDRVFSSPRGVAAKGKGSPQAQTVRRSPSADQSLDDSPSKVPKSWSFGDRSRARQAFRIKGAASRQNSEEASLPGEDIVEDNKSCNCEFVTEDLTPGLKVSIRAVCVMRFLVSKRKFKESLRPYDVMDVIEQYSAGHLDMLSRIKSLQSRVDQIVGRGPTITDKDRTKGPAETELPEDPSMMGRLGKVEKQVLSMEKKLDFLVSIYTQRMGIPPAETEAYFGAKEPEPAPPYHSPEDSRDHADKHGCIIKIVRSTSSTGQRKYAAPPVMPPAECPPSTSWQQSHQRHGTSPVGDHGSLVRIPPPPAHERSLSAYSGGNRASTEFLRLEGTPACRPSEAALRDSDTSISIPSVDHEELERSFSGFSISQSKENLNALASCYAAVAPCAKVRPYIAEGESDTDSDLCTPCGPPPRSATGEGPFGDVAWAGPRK
KCNQ2 enhance: enhances the rat KCNQ2 potassium channel; O88943; CHO-K1 KCNQ2, FluxOR thallium flux fluorescence; stronger effect = higher value; B-score at 10 µM; 310,000 compounds, 0.54% hits; AID 2239;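 active means fluorescence ratio B-score at least 3 SD of library B-scores, with initial fluorescence B-score within 3 of them, cut at about 5.3 in these data; same plate scores as AID 2156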;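 further: B-score of peak minus minimum over baseline fluorescence ratio after K+ and Tl+ stimulus; positive B-score means potentiation of KCNQ2 with more thallium influx and brighter signal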
Numbers without * were called inactive. Most compounds without a hit are left out; they make up all but 1.6% or so of the library.

How did Cc1ccc(C)c(NCC(O)c2ccccc2)c1 (stereo not drawn) do in these assays?
KCNQ2 block: inactive

What do the screens show for `COc1cc(-c2c(C#N)c(N)nc3[nH]c(=S)[nH]c(=O)c23)ccc1O`?
KCNQ2 block: inactive; KCNQ2 enhance: 0.1

What do the screens show for `COc1ccc(-c2cnc(SCC(=O)Nc3nc(C(C)(C)C)cs3)n2Cc2ccco2)cc1`?
KCNQ2 block: -8.3*; KCNQ2 enhance: -8.3

How did COc1ccc(C(CNC(=O)c2oc3cc(Br)ccc3c2C)N2CCCCC2)cc1 (stereo not drawn) do in these assays?
KCNQ2 block: inactive

What do the screens show for `Cc1ccc(C(=O)N/C(=C\c2cccs2)c2nc3ccccc3[nH]2)cc1`?
KCNQ2 block: inactive

How did C=CCOc1ccc(/C=C/C(=O)OCC(=O)NCC(=O)Nc2c(C)cc(C)cc2C)cc1 do in these assays?
KCNQ2 block: inactive

How did O=C(C1=C[C@@H](c2ccc(Br)cc2)C[C@@H](OCCCCO)O1)N1CCN(Cc2ccc3c(c2)OCO3)CC1 do in these assays?
KCNQ2 block: -6.2*; KCNQ2 enhance: -6.2

How did CC1=NN(C(=O)c2ccccc2Br)C(O)(c2ccc(Cl)cc2)C1 (stereo not drawn) do in these assays?
KCNQ2 block: inactive; KCNQ2 enhance: 1.6

What do the screens show for `COc1ccc(C(=O)Nc2ccccc2C(=O)N2CCCCC2C)cc1` (stereo not drawn)?
KCNQ2 block: inactive

Results for Cc1cc(C)cc(NC(=O)COc2coc(CN3CCc4ccccc4C3)cc2=O)c1 ?
KCNQ2 block: inactive

How did N#C/C(C(=O)NCc1ccccc1)=C1/SC(Cc2ccc(Cl)cc2)C(=O)N1c1ccccc1 (stereo not drawn) do in these assays?
KCNQ2 block: inactive

What do the screens show for `O=C(NCc1ccco1)c1ccc(N2CCCCC2)c([N+](=O)[O-])c1`?
KCNQ2 block: inactive; KCNQ2 enhance: 1.1

What do the screens show for `COc1cccc(OC)c1NC(=O)CN1CCC(NC(=O)c2cccc(F)c2)CC1`?
KCNQ2 block: inactive; KCNQ2 enhance: 0.33

How did O=C(O)CCN1CCc2ccccc2C1c1cccs1 (stereo not drawn) do in these assays?
KCNQ2 block: inactive

What do the screens show for `CCOC(=O)N1CCN(CCC(=O)c2ccc(Cl)cc2)CC1`?
KCNQ2 block: -6.7*; KCNQ2 enhance: -6.7

What do the screens show for `Cc1cc(N/N=C2\CC(C)CC(C)(C)C2)nc2ccccc12` (stereo not drawn)?
KCNQ2 block: -5.6*; KCNQ2 enhance: -5.6

What do the screens show for `CCCOc1ccc(C(=O)NNC(=O)CCNC(=O)c2ccco2)cc1OC`?
KCNQ2 block: inactive

What do the screens show for `CN(C)CCN(C(=O)c1ccc2c(c1)CCCC2)c1nc2cc3c(cc2s1)OCCO3`?
KCNQ2 block: -7.8*; KCNQ2 enhance: -7.8

How did O=[N+]([O-])c1ccc2nc(SCc3ccccc3Cl)sc2c1 do in these assays?
KCNQ2 block: -9.9*; KCNQ2 enhance: -9.9

Results for O=C(O)C1CCN(S(=O)(=O)c2ccc(N3CCCC3C(=O)O)c([N+](=O)[O-])c2)CC1 (stereo not drawn) ?
KCNQ2 block: inactive

What do the screens show for `O=C(CC(NC(=O)c1ccccc1Cl)c1ccccc1)NCCc1ccc(Cl)cc1` (stereo not drawn)?
KCNQ2 block: inactive

Results for CC(C)(C)OC(=O)N1CCC(c2cc(=O)n3[nH]cc(C(=O)Nc4ccc(F)c(Cl)c4)c3n2)CC1 ?
KCNQ2 block: inactive; KCNQ2 enhance: 2.5

What do the screens show for `O=C(CNC(=O)c1cccc(Cl)c1)NCCCSc1ccccc1`?
KCNQ2 block: inactive

What do the screens show for `CCN(CC)CCN1C(=O)/C(=C\c2ccc(Cl)c([N+](=O)[O-])c2)SC1=Nc1ccc(OC)cc1`?
KCNQ2 block: inactive

How did COc1ccc(OC)c(NC(=O)CSc2nnc(-c3cnccn3)n2C)c1 do in these assays?
KCNQ2 block: inactive; KCNQ2 enhance: 1.5

How did CCCN(CCC)CC(O)Cn1cc(/C=C/C(=O)c2ccccc2)c2ccccc21 (stereo not drawn) do in these assays?
KCNQ2 block: -6.3*; KCNQ2 enhance: -6.3

How did Cn1ccnc1Sc1nc(Nc2cccc(Cl)c2)nc(N2CCOCC2)n1 do in these assays?
KCNQ2 block: -6.2*; KCNQ2 enhance: -6.2

How did COc1ccc(-c2nc(-c3ccccn3)ncc2S(C)(=O)=O)cc1 do in these assays?
KCNQ2 block: inactive; KCNQ2 enhance: 1.5

What do the screens show for `COc1ccc(C)cc1N(C(=O)c1snc(C(N)=O)c1N)C(C(=O)NC1CCCCC1)c1ccc(C)o1` (stereo not drawn)?
KCNQ2 block: inactive

Results for CN1CCN(CC(O)Cn2c3ccccc3c3ccccc32)CC1 (stereo not drawn) ?
KCNQ2 block: inactive

How did O=C1NN(c2ccccc2)C(=O)/C1=C/c1coc2ccccc2c1=O do in these assays?
KCNQ2 block: inactive

How did O=C(O)c1ccccc1C(=O)N(Cc1ccccc1)Cc1ccccc1 do in these assays?
KCNQ2 block: inactive

How did Cc1sc2ncnc(N3CCC(C(=O)N(CC(C)C)c4nc5ccccc5s4)CC3)c2c1C do in these assays?
KCNQ2 block: -6.2*; KCNQ2 enhance: -6.2

Results for O=C(Oc1ccc(Br)cc1C(=S)N1CCOCC1)c1ccccc1 ?
KCNQ2 block: inactive

Results for O=C(Nc1ccccc1N1CCCCC1)c1ncoc1-c1cccc(F)c1 ?
KCNQ2 block: -5.8*; KCNQ2 enhance: -5.8

How did O=[N+]([O-])c1cccc(OCCCN2CCC(Cc3ccccc3)CC2)c1 do in these assays?
KCNQ2 block: -5.7*; KCNQ2 enhance: -5.7

Results for CCn1c(=O)n(CC)c2cc(N3CCCC3)c(NC(=O)c3c(F)cccc3F)cc21 ?
KCNQ2 block: inactive

How did Cc1ccc(N2C(=O)N(CC(=O)Nc3ccccc3C)C(=O)C2C)cc1 (stereo not drawn) do in these assays?
KCNQ2 block: inactive

How did CSc1ccccc1NC(=O)CN(c1ccccc1Br)S(C)(=O)=O do in these assays?
KCNQ2 block: inactive; KCNQ2 enhance: 0.01

How did O=C(NCCCN1CCCC1=O)c1cc(-c2cccnc2)nc2ccc(Cl)cc12 do in these assays?
KCNQ2 block: -6.5*; KCNQ2 enhance: -6.5

How did NC(=O)C1CCN(CC(=O)NC2CCCc3ccccc32)CC1 (stereo not drawn) do in these assays?
KCNQ2 block: inactive; KCNQ2 enhance: 1.5

How did O=C(OCc1ccccc1)c1cccc(-c2nnc(-c3ccccc3)o2)c1 do in these assays?
KCNQ2 block: -6.3*; KCNQ2 enhance: -6.3

Results for COc1cc(CNCc2ccccn2)ccc1OCc1ccc(Cl)c(Cl)c1 ?
KCNQ2 block: -5.9*; KCNQ2 enhance: -5.9

How did Cc1cccc(N2CCN(C(=O)c3cc(COc4ccc(F)c(F)c4)on3)CC2)n1 do in these assays?
KCNQ2 block: inactive; KCNQ2 enhance: 0.54

Results for COc1ccccc1OCC(=O)N/N=C1\CCCCc2ccccc21 ?
KCNQ2 block: -7.1*; KCNQ2 enhance: -7.1

How did Cc1cc2c(ncn2C)c(NS(=O)(=O)c2ccc(F)cc2)c1C do in these assays?
KCNQ2 block: inactive; KCNQ2 enhance: 0.03

What do the screens show for `CC(=O)Nc1ccc(NC(=O)c2nc(S(=O)(=O)Cc3ccccc3)ncc2Cl)cc1`?
KCNQ2 block: inactive

What do the screens show for `O=C(CSc1nnc(NC(=O)C2CC(=O)N(c3ccccc3)C2)s1)NCc1ccco1` (stereo not drawn)?
KCNQ2 block: inactive; KCNQ2 enhance: 0.36

What do the screens show for `CC(C)(C#CCN1CCCCC1)OCCOC(c1ccccc1)c1ccccc1`?
KCNQ2 block: -6.1*; KCNQ2 enhance: -6.1

Results for C=CCn1c(SCc2csc(C)n2)nc2sc3c(c2c1=O)CCCCC3 ?
KCNQ2 block: -8.1*; KCNQ2 enhance: -8.1
